# Test results taken from PubChem BioAssay AID463173 (ICCB-Longwood Screening Facility, Harvard Medical School, 2010).
# The whole screen tested about 52,000 compounds, of which about 1,700 (3.3%) were called active. The sample as a whole holds a higher share of actives than the screen did. Values without a mark were called inactive. No stated cut-off is given here; in the data, active means survival mostly below about 52% (no sharp cut-off); inactive means mostly above about 56%.
# System: Wild type
# Assay: growth inhibition of S. aureus wild type versus tarO mutant, primary screen, teichoic acid synthesis inhibitors, RN4220, OD600 (AID 463173)
# Conditions: S. aureus RN4220 wild type/DeltatarO growth, OD600, 18 h, hits give low values, screened at 18.75 µg/mL (by protocol)
row,SMILES,survival
1,COC(=O)c1c(NC(=O)C(C)Oc2ccc(Cl)c(C)c2)sc(C)c1C (stereo not given),10% (active)
2,CCCCc1ccc(NC(=O)c2ccc3c(c2)CCN3S(=O)(=O)CC)cc1,80%
3,COc1cccc(-c2cn3ncsc3n2)c1,80%
4,Cc1ccc(C)c(NC(=O)Cn2c(=O)n(CCCS(=O)(=O)C3CCCCC3)c(=O)c3ccccc32)c1,119%
5,CCOc1cc(C#N)c(NC(=O)c2cccc(S(=O)(=O)N3CCOCC3)c2)cc1OCC,131%
6,COC(=O)c1cc2oc(C)cc2n1Cc1cccc(Cl)c1,-2% (active)
7,CCOc1ccccc1CC1C(=O)Nc2ccc(Br)cc21 (stereo not given),73%
8,CCc1nc2c(cnn2-c2ccccc2)c(=O)n1-c1ccc(Br)cc1,108%
9,COc1ccc(CCN2C(=O)c3[nH]nc(-c4ccccc4O)c3C2c2ccc(OC)cc2)cc1 (stereo not given),58%
10,Nc1nc2n(n1)C(c1cccs1)CC(c1ccc(Cl)cc1Cl)N2 (stereo not given),106%
11,Cn1c(=O)oc2cc(S(=O)(=O)CCC(=O)NCc3ccc(Cl)cc3)ccc21,74%
12,COc1ccccc1CNC(=O)c1ccc2c(c1)N(Cc1cccc(Cl)c1)C(=O)c1ccccc1S2(=O)=O,10% (active)
13,O=C(CN1C(=O)CSC1=O)N1CCCCC1,97%
14,O=C(CCC(=O)N1CCOc2ccccc21)NCc1cccs1,83%
15,CCc1ccccc1NC(=O)N1CCN(C(=O)c2nsc3ccccc23)CC1,-1% (active)
16,Cc1ccc(CNS(=O)(=O)c2ccc3c(c2)CC(C)N3C(=O)C2CCC2)cc1 (stereo not given),97%
17,CCOCCCn1c(=N)c(S(=O)(=O)c2ccc(C)cc2)cc2c(=O)n3cccc(C)c3nc21,77%
18,Cn1c(C(=O)NCc2ccc(F)cc2)cc2cc(S(=O)(=O)N3CCCCC3)ccc21,131%
19,COc1ccc(-c2cc(C(=O)Oc3ccc(Br)cc3)c3ccccc3n2)cc1,63%
20,Cc1cccc(OCc2nc(CC(=O)Nc3ccc(Cl)cc3)cs2)c1,92%
21,Cc1ccc2c(CNC3CCCC3)c(C(=O)O)n(Cc3ccc(F)cc3)c2c1,111%
22,COc1ccc(CCNC(=O)C(=O)NCC(c2cccs2)S(=O)(=O)c2ccc(F)cc2)cc1 (stereo not given),73%

row,SMILES,survival
1,COC(=O)CCN(C(=O)c1c(C)oc2ncnc(N3CCOCC3)c12)c1ccccc1,0% (active)
2,COc1ccc(CC(=O)Nc2sc3c(c2C(=O)Nc2cccc(C)c2)CCCCC3)cc1,63%
3,COC(=O)c1c(NC(=O)COc2c(C)ccc(C)c2C)sc2c1CCC(C)C2 (stereo not given),11% (active)
4,CCOc1cc(C2c3c(-c4ccccc4O)n[nH]c3C(=O)N2Cc2cccnc2)ccc1O (stereo not given),89%
5,Cc1cc(C(=O)N2CCN(c3cccc(C)c3C)CC2)c2c(C)nn(-c3ccccc3)c2n1,121%
6,CCN1c2ccccc2-c2nc(SCC(=O)NCc3ccccc3)ncc2S1(=O)=O,74%
7,Cc1c(C(=O)Nc2cccc(-c3nc4ccccc4s3)c2)oc2ccccc12,98%
8,Cc1ccccc1-c1nnc(NC(=O)CC(C)C)s1,116%
9,CCOC(=O)CC(NC(=O)CCc1c(C)nc2c(c1C)c(=O)n(C)c(=O)n2C)c1ccc(OCC)c(OC)c1 (stereo not given),82%
10,CCc1ccc(Nc2nnc(-c3cc4cc(OC)ccc4oc3=O)s2)cc1,138%
11,Cc1ccc2c(c1)c1c(c(=O)n(-c3ccccc3)c(=O)n1CC(=O)NCC1CCCO1)n2C (stereo not given),72%
12,O=C1CC(=O)SC(c2ccccc2)=N1,105%
13,CCCCC(CC)Cn1c(Oc2ccccc2)nc2c1c(=O)n(C)c(=O)n2C (stereo not given),-2% (active)
14,O=[N+]([O-])c1cc(-c2nc(-c3ccccn3)no2)ccc1NCc1ccccc1,73%
15,O=C(COCc1cc(-c2ccco2)on1)Nc1cccc(Cl)c1Cl,0% (active)
16,COc1ccccc1CNC(=O)c1ccc(Cn2c(SCc3ccccc3)nc3cccnc32)cc1,10% (active)
17,COc1ccc2[nH]c(=O)c(CN(C(=O)Nc3ccccc3)C3CCCC3)cc2c1,103%
18,CCc1ccc(CNC(=O)c2c(C)oc3ncnc(N4CCOCC4)c23)cc1,133%
19,CCc1ccc(NC(=O)CC2C(=O)N(c3cccc(C)c3)C(=O)N2CCC(C)C)cc1 (stereo not given),72%
20,CCCCc1nc2ccccc2n1CC(=O)N(COCC)c1c(C)cccc1CC,-1% (active)
21,COc1ccc(CCNc2nc(-c3ccc(F)cc3)cc(C(F)(F)F)n2)cc1OC,142%
22,Nc1nc2nc(-c3ccc(Cl)cc3)cc(C(F)(F)F)n2n1,144%

row,SMILES,survival
1,COc1cccc(CNC(=O)Cn2c(=O)nc(-c3ccccc3F)c3cc(Cl)ccc32)c1,82%
2,Cc1ccc(C)c(NC(=O)CSc2nnc(CNC(=O)c3ccccc3)n2-c2ccccc2)c1,63%
3,Cc1ccc(S(=O)(=O)c2nc(-c3ccccc3)oc2N2CCN(c3ccccc3)CC2)cc1,86%
4,Cc1ccc(OCC(=O)Nc2ccc3nc(SCC(=O)N4CCCC4)sc3c2)cc1,91%
5,COC(=O)c1sc2nc(C)cc(C)c2c1N,103%
6,COc1ccc(NC(=O)CSc2nnc(N)s2)cc1,73%
7,CC(=O)c1ccc(NC(=O)c2cc3c([nH]c2=O)CC(c2ccccc2)CC3=O)cc1 (stereo not given),85%
8,CCc1cccc(C)c1Nc1c(-c2ccsc2)nc2ncccn12,66%
9,Cc1sc2nc(CN(CCc3ccccc3)C(=O)c3ccco3)[nH]c(=O)c2c1C,100%
10,CCCOc1ccc(-c2nc3ccccc3c(=O)o2)cc1,70%
11,CCCCN(C)CC(O)Cn1cc(/C=C/C(=O)c2ccc(OCC)cc2)c2ccccc21 (stereo not given),21% (active)
12,CCc1ccc(CNC(=O)CCCn2ccc3cc(S(=O)(=O)N4CCCC4)ccc32)cc1,63%
13,Cc1ccc(-n2c(SCCC(C)C)nc3sc4c(c3c2=O)CC(C)(C)OC4)cc1,76%
14,COc1ccccc1OCC(=O)N1CCC(c2nc3ccccc3o2)CC1,-12% (active)
15,CC1CCCC(C)N1C(=O)c1ccccc1N (stereo not given),108%
16,O=C(COCc1cc(-c2ccco2)on1)Nc1cccc(O)c1,73%
17,COC(=O)c1cccnc1-n1c(=O)c2cccnc2n(CC(=O)Nc2ccccc2F)c1=O,84%
18,Cc1ccc(-c2nc(S(=O)(=O)c3ccc(C)cc3)c(N3CCCCC3)o2)cc1,0% (active)
19,Cc1ccc(CSc2cn(CCNC(=O)c3cccs3)c3ccccc23)cc1,62%
20,COc1ccc(NC(=O)CCNS(=O)(=O)c2cccc3nonc23)c(OC)c1,67%
21,CCCCOC(=O)c1ccc(NC(=O)c2cc(=O)c3ccccc3o2)cc1,93%
